The source made the active and inactive calls. The calls were made as follows: active = hit-call score of the fitted dose curve at least 0.9, where 1 is the maximum; inactive = score below 0.9.

Chain of Cellular tumor antigen p53 (Homo sapiens) (P04637 whole entry, looked up, the tested form may be a part): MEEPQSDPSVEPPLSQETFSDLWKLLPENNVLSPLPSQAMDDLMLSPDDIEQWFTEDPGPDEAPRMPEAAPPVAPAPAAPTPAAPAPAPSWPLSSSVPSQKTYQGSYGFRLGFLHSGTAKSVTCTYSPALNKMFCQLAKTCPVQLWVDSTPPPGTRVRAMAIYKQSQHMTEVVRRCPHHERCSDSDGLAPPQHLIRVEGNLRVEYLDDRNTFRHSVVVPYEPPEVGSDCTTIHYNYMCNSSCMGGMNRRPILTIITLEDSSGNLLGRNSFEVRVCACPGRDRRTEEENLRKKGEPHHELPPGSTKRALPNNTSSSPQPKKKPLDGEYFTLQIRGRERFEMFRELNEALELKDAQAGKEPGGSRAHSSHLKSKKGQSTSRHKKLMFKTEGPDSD

One assay concerns the target Cellular tumor antigen p53 (Homo sapiens) (UniProt P04637). Nature of the assay: ATG_p53_CIS: Attagene CIS-FACTORIAL HepG2 Assay for human p53 Transcription Factor (AID 2282994). To be noted: HepG2 p53 cis-element reporter, Attagene mRNA; actives raise or lower the signal. The method in brief:
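Steps: transfect HepG2 with multiplexed cis reporter constructs; dose chemicals 24 h; extract RNA, reverse-transcribe, PCR-amplify reporter sequences; FAM-label, HpaI-digest, resolve fragments by CE. Activity fitted both directions relative to DMSO.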
For the molecule `CC/C=C\C#N`, the molecule was called inactive.

Regarding `CC/C=C\CCOC(C)OCC` (configuration not stated), the result was inactive.

As to `O=C(C=Cc1ccccc1)OCCCc1ccccc1`, the outcome was inactive.

Consider `CC(=N[Si](C)(C)C)O[Si](C)(C)C`, for which the molecule was called inactive.

As a reminder, the AC50 is the midpoint of the concentration-response curve, whichever way the signal moves. On to `CN(C)CCC=C1c2ccccc2CCc2ccccc21`, for which the AC50 was 23.1 µM (active).

`CCC=C(C)C=O`: the result was inactive.

Turning to `c1coc(CNc2ncnc3nc[nH]c23)c1`, the result was inactive.

As for `CCCc1ccc(O)cc1`, the molecule was called inactive.

On to `COc1ccc(OC)cc1`, for which the result was inactive.

`N=C1N=C(N)c2ccccc21`: the molecule was classed as inactive.

Turning to `CC1=CC(O)CC(C)(C)C1` (configuration not stated), the molecule was classed as inactive.

Turning to `CCCCCCOC(C)=O`, the molecule was classed as inactive.

In the case of `OCCCO`, the outcome was inactive.

On to `CCCCOC(=O)C(C)OC(=O)CCC` (configuration not stated), for which the molecule was classed as inactive.

On to `Nc1ccc(N)c([N+](=O)[O-])c1`, for which the result was inactive.

On to `OC[C@H]1O[C@@H](O[C@H]2[C@H](O)[C@@H](O)[C@H](O)O[C@@H]2CO)[C@H](O)[C@@H](O)[C@H]1O`, for which the result was inactive.

On to `CC(C)(CO)CO`, for which the call was inactive.

`C/C=C(\C)C(=O)OC/C=C(\C)CCC=C(C)C`: the result was inactive.

`CC/C=C\CCOC(=O)C(C)C`: the molecule was classed as inactive.

`C[C@H](CCC(=O)O)[C@H]1CC[C@H]2[C@@H]3CC[C@@H]4C[C@H](O)CC[C@]4(C)[C@H]3CC[C@]12C`: the AC50 is 100 µM (active).

`CCCCCCC(C)O` (configuration not stated): the outcome was inactive.

With `O=C(OCc1ccccc1)c1ccccc1O`, the AC50 is 145 µM (active).

Read-out in a further assay: not listed separately
Description: BSK_3C_TissueFactor: BioMAP Diversity Plus: 3C Assay for Tissue Factor Biomarker Activity (AID 2282997). To be noted: BioMAP 3C HUVEC, tissue factor biomarker readout; actives raise or lower the signal. The method in brief: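 Tissue factor on primary human umbilical vein endothelium was read by ELISA 24 h after dosing, gain or loss relative to DMSO. Cytotoxicity ran alongside via SRB (0.1%, TCA-fixed, 560 nm).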
Regarding `CC(C)(C)c1cccc(O)c1`, the result was inactive.

As to `O=C1OC2(c3ccc(O)cc3Oc3cc(O)ccc32)c2ccccc21`, the result was inactive.

Turning to `Nc1ccc(N)c([N+](=O)[O-])c1`, the outcome was inactive.

As for `CC(C)(CO)CO`, the outcome was inactive.

Regarding `CC(=O)c1ccc(C)cc1`, the outcome was inactive.

Read-out in another assay: not listed separately
Description: BSK_3C_uPAR: BioMAP Diversity Plus: 3C Assay for Urokinase-type plasminogen activator receptor (uPAR) Biomarker Activity (AID 2282998). To be noted: BioMAP 3C HUVEC, uPAR biomarker ELISA; actives raise or lower the signal. The method in brief:
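Values derive from bidirectional curve fitting relative to DMSO, which served as baseline of activity. uPAR was measured by ELISA in human umbilical vein endothelial primary cultures 24 h after compound addition.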
A general note: ELISA stands for enzyme-linked immunosorbent assay.
Regarding `CC(C)(C)c1cccc(O)c1`, the AC50 is 0.016 µM (active).

Take `O=C1OC2(c3ccc(O)cc3Oc3cc(O)ccc32)c2ccccc21`: the outcome was inactive.

For `Nc1ccc(N)c([N+](=O)[O-])c1`, the outcome was inactive.

As to `CC(C)(CO)CO`, the result was inactive.

Regarding `CC(=O)c1ccc(C)cc1`, the result was inactive.

Read-out in another assay: not listed separately
Description: BSK_3C_VCAM1: BioMAP Diversity Plus: 3C Assay for Vascular cell adhesion molecule 1 (VCAM1) Biomarker Activity (AID 2282999). To be noted: BioMAP 3C HUVEC, VCAM1 ELISA, cytokine-stimulated; actives raise or lower the signal. The method, boiled down:
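HUVEC primary cells, 24 h compound exposure; VCAM-1 by ELISA; gain/loss of signal fitted bidirectionally vs DMSO baseline.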
On to `CC(C)(C)c1cccc(O)c1`, for which the outcome was inactive.

In the case of `O=C1OC2(c3ccc(O)cc3Oc3cc(O)ccc32)c2ccccc21`, the outcome was inactive.

For `Nc1ccc(N)c([N+](=O)[O-])c1`, the outcome was inactive.

Turning to `CC(C)(CO)CO`, the result was inactive.

In the case of `CC(=O)c1ccc(C)cc1`, the result was inactive.

The values above are taken from PubChem BioAssay (EPA / NIEHS).
